Here are results for 26 molecules from PubChem BioAssay (EPA / NIEHS).

Several values for one entry are separate records, joined by “and”; a condition that tells them apart may be missing. Equal values may be shown once. Results filed as inconclusive are left out. Activity calls are given as the source filed them. How the source made its calls: active means hit-call score of the fitted dose curve at least 0.9, where 1 is the maximum; inconclusive means response in the unintended direction; inactive means score below 0.9.

human Protein Tyrosine Phosphatase Non-receptor Type 9 (PTPN9), PTPN9 (gene 5780), sequence (P43378 whole entry, looked up): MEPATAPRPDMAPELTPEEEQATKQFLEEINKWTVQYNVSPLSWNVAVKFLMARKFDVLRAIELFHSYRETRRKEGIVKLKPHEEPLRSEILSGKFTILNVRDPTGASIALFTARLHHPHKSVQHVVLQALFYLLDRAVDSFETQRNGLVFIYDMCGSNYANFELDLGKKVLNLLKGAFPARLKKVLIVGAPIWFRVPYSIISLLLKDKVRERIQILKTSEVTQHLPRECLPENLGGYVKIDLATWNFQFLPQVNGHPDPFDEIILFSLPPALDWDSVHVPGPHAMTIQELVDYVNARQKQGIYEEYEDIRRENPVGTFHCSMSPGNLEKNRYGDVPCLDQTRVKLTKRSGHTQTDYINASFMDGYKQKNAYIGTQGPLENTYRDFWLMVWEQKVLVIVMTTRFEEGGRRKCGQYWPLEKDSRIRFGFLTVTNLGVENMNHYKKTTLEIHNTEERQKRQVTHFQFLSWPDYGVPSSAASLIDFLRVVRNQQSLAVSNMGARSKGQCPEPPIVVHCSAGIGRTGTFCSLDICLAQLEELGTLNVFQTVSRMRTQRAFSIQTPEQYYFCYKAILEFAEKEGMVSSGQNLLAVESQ
human Protein Tyrosine Phosphatase Non-receptor Type 2 (PTPN2), PTPN2 (gene 5771), sequence (P17706 whole entry, looked up): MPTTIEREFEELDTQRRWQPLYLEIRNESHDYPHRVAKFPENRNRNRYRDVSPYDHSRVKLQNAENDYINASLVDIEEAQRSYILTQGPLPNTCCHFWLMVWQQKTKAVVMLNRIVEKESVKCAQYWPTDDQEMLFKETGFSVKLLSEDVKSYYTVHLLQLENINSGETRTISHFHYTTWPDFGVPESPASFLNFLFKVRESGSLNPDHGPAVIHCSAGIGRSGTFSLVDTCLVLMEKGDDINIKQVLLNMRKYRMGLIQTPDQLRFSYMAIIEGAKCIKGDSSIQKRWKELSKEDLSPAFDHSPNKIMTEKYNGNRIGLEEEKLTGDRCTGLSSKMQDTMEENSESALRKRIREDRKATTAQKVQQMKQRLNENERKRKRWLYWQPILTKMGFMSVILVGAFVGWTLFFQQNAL

One test deals with Tyrosine-protein phosphatase non-receptor type 12 (Homo sapiens) (UniProt Q05209). As to the kind of experiment: NVS_ENZ_hPTPN12: NovaScreen (NVS) Enzymatic Assay for human Protein Tyrosine Phosphatase Non-receptor Type 12 (PTPN12) (AID 2283204). The method, boiled down: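 Single-concentration duplicates (25 uM) preceded singleton concentration-response up to 50 uM for chemicals passing threshold. Cell-free recombinant PTPN12 activity was read 1.33 h after dosing via fluorescence after mobility-shift separation; loss of signal versus DMSO.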
Tyrosine-protein phosphatase non-receptor type 12 (Homo sapiens), sequence (Q05209 whole entry, looked up): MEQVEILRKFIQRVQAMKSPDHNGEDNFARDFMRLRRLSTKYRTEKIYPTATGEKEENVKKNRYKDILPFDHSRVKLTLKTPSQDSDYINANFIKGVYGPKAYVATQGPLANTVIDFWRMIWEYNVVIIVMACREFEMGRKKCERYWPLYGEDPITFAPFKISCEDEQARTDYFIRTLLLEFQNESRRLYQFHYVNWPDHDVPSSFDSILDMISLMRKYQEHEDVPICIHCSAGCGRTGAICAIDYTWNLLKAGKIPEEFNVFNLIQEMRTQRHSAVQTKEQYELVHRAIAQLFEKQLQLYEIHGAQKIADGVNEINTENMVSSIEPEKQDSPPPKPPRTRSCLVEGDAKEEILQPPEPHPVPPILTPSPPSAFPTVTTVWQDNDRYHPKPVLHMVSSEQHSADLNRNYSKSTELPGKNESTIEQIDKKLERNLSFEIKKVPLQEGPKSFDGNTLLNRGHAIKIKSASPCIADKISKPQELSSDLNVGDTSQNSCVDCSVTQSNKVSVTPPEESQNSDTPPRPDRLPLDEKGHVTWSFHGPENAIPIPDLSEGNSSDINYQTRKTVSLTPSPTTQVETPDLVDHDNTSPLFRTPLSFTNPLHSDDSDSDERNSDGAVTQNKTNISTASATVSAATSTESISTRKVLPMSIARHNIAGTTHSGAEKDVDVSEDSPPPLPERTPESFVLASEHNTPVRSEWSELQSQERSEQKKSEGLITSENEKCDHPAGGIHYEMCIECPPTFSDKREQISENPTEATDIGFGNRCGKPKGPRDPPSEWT
Take `CCCCSP(=O)(SCCCC)SCCCC`: the molecule was called inactive.
With `CN(C)[C@@H]1C(=O)C(C(N)=O)=C(O)[C@@]2(O)C(=O)C3=C(O)c4c(O)cccc4[C@@](C)(O)[C@H]3[C@H](O)[C@@H]12`, the AC50 was 3.91 µM (active) and 18.2 µM (active) and 1.8 µM (active).
As for `COc1cc(OC)nc(Sc2cccc(Cl)c2C(=O)O)n1`, the call was inactive.

For a further test, the target named is Tyrosine-protein phosphatase non-receptor type 14 (Homo sapiens) (UniProt Q15678). As to the kind of experiment: NVS_ENZ_hPTPN14: NovaScreen (NVS) Enzymatic Assay for human Protein Tyrosine Phosphatase Non-receptor Type 14 (PTPN14) (AID 2283206). The method, boiled down: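 Cell-free recombinant human PTPN14 with fluorescent substrate, read 0.5 h after dosing by fluorescence and electrophoretic mobility shift separating substrate from product. Primary screen at 25 uM in duplicate; hits run to 50 uM maximum; loss of signal versus DMSO.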
Tyrosine-protein phosphatase non-receptor type 14 (Homo sapiens), sequence (Q15678 whole entry, looked up): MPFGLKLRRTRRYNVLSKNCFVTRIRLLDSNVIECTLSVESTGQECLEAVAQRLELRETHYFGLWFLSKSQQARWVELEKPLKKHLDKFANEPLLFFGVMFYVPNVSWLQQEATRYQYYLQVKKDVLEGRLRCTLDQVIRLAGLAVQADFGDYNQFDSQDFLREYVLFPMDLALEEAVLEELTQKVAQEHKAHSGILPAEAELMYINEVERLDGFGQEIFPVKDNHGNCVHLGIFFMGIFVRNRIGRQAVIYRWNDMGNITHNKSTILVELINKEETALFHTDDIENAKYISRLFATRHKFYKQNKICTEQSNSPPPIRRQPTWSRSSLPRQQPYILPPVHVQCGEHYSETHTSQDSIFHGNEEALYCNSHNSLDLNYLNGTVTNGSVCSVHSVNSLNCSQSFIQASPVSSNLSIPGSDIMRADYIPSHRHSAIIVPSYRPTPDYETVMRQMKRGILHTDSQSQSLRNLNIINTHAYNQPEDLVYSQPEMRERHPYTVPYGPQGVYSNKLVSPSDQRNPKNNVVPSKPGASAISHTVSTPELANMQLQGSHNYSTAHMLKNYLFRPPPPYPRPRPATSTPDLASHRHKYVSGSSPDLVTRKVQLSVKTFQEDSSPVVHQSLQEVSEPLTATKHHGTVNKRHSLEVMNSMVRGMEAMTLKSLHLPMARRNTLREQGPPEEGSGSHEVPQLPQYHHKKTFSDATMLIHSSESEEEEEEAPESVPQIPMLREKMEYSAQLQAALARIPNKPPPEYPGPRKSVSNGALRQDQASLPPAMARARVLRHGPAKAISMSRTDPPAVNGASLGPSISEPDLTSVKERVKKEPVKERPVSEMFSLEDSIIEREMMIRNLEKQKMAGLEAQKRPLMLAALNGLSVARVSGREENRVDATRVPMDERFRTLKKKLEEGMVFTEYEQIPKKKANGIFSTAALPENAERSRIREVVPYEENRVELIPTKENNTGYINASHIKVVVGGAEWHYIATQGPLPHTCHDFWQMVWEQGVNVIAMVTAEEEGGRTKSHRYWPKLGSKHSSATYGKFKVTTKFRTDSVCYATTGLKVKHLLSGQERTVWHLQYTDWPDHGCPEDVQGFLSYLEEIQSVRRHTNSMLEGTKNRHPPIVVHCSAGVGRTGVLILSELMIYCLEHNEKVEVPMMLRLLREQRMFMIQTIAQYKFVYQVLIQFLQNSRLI
With `CN1COCN(Cc2cnc(Cl)s2)C1=N[N+](=O)[O-]`, the molecule was classed as inactive.
`CCNc1nc(Cl)nc(NC(C)(C)C#N)n1`: the molecule was called inactive.
Consider `CNC(=O)Oc1cccc2c1OC(C)(C)O2`, for which the outcome was inactive.
Regarding `O=c1ccc(=O)[nH][nH]1`, the molecule was called inactive.
Regarding `CN(C)[C@@H]1C(=O)C(C(N)=O)=C(O)[C@@]2(O)C(=O)C3=C(O)c4c(O)cccc4[C@@](C)(O)[C@H]3[C@H](O)[C@@H]12`, the AC50 was 26.3 µM (active).
For `O=C(O)c1cc(Oc2ccc(C(F)(F)F)cc2Cl)ccc1[N+](=O)[O-]`, the molecule was classed as inactive.
As to `CC(C)N(C(=O)SCC(Cl)=C(Cl)Cl)C(C)C`, the result was inactive.
Still for that read-out and setting: to `N#CSCSC#N` belongs “inactive”; to `CSC1=N[C@@](C)(c2ccccc2)C(=O)N1Nc1ccccc1`, “inactive”.
For `Nc1nc(N)nc(NC2CC2)n1`, the molecule was classed as inactive.
For `CCCCOC(=O)c1ccccc1C(=O)O`, the call was inactive.
Consider `CCC(=NOC/C=C/Cl)C1=C(O)CC(C2CCOCC2)CC1=O` (centres undefined), for which the call was inactive.

A further test addresses human Protein Tyrosine Phosphatase Non-receptor Type 2 (PTPN2), PTPN2 (gene 5771) (UniProt P17706). As to the kind of experiment: NVS_ENZ_hPTPN2: NovaScreen (NVS) Enzymatic Assay for human Protein Tyrosine Phosphatase Non-receptor Type 2 (PTPN2) (AID 2283207). In a few lines: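 Cell-free recombinant enzyme with fluorescent substrate, product separated by electrophoretic mobility shift; read 1 h after dosing. Primary screen single concentration (25 uM) in duplicate; actives followed in concentration series; loss of signal versus DMSO.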
Consider `S=C1NCCN1`, for which the molecule was classed as inactive.
The same measure, in the same setting: the same measure for `CCc1cccc(CC)c1N(COC)C(=O)CCl`: “inactive”.
On to `CN(C)[C@@H]1C(=O)C(C(N)=O)=C(O)[C@@]2(O)C(=O)C3=C(O)c4c(O)cccc4[C@@](C)(O)[C@H]3[C@H](O)[C@@H]12`, for which the AC50 was 20.1 µM (active).
As to `C#CC(C)(C)NC(=O)c1cc(Cl)cc(Cl)c1`, the outcome was inactive.
As for `CCOP(=S)(OCC)Oc1cc(C)nc(C(C)C)n1`, the molecule was classed as inactive.
Consider `Nc1c(Cl)cc([N+](=O)[O-])cc1Cl`, for which the outcome was inactive.

The next test deals with human Protein Tyrosine Phosphatase Non-receptor Type 4 (PTPN4), PTPN4 (gene 5775) (UniProt P29074). As to the kind of experiment: NVS_ENZ_hPTPN4: NovaScreen (NVS) Enzymatic Assay for human Protein Tyrosine Phosphatase Non-receptor Type 4 (PTPN4) (AID 2283208). In a few lines: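 Cell-free assay of PTPN4 expressed in Sf9 cells, using a fluorescent substrate with product separated by mobility shift; read 1.33 h after dosing. Single-point screen at 25 uM, then concentration-response up to 50 uM. Loss of signal relative to DMSO.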
For the molecule `CN(C)[C@@H]1C(=O)C(C(N)=O)=C(O)[C@@]2(O)C(=O)C3=C(O)c4c(O)cccc4[C@@](C)(O)[C@H]3[C@H](O)[C@@H]12`, the AC50 was 12.1 µM (active).
For the molecule `CCCOc1nn(C(=O)NS(=O)(=O)c2ccccc2C(=O)OC)c(=O)n1C`, the call was inactive.
In the case of `N#CSCSC#N`, the result was inactive.
Turning to `Cc1ccn2nc(S(=O)(=O)Nc3c(F)cccc3F)nc2n1`, the molecule was classed as inactive.
Take `CCOP(=S)(OCC)OC(Cl)C(Cl)(Cl)Cl` (centres undefined): the molecule was called inactive.

Another test concerns the target human Protein Tyrosine Phosphatase Non-receptor Type 9 (PTPN9), PTPN9 (gene 5780) (UniProt P43378). As to the kind of experiment: NVS_ENZ_hPTPN9: NovaScreen (NVS) Enzymatic Assay for human Protein Tyrosine Phosphatase Non-receptor Type 9 (PTPN9) (AID 2283209). The method, boiled down:
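Sf9-expressed enzyme in a cell-free assay, fluorescence read 1.33 h after dosing with mobility-shift separation of substrate and product. Tested at 25 uM in duplicate, then up to 50 uM; signal loss versus DMSO.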
As for `CN(C)[C@@H]1C(=O)C(C(N)=O)=C(O)[C@@]2(O)C(=O)C3=C(O)c4c(O)cccc4[C@@](C)(O)[C@H]3[C@H](O)[C@@H]12`, the AC50 was 2.57 µM (active).
As for `N#CSCSC#N`, the outcome was inactive.
`CCOP(=S)(OCC)OC(Cl)C(Cl)(Cl)Cl` (centres undefined): the AC50 was 12.7 µM (active).

The next test addresses human Protein Tyrosine Phosphatase Non-receptor Type 6 (PTPN6), PTPN6 (gene 5777) (UniProt P29350). The test is described as follows: NVS_ENZ_hPTPN6: NovaScreen (NVS) Enzymatic Assay for human Protein Tyrosine Phosphatase Non-receptor Type 6 (PTPN6) (AID 2283210). The method, boiled down: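 Cell-free assay with recombinant PTPN6 expressed in SF9 cells, fluorescent substrate, product separated from substrate by electrophoretic mobility shift; read 1.33 hours after dosing. Primary screen in duplicate at 25 uM, actives retested in concentration series; DMSO baseline.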
In the case of `S=C1NCCN1`, the molecule was called inactive.
For the molecule `CN(C)[C@@H]1C(=O)C(C(N)=O)=C(O)[C@@]2(O)C(=O)C3=C(O)c4c(O)cccc4[C@@](C)(O)[C@H]3[C@H](O)[C@@H]12`, the AC50 is 41.4 µM (active).
As for `CCCCOC(=O)c1ccccc1C(=O)O`, the molecule was classed as inactive.

In the next test the target is human Protein Tyrosine Phosphatase Receptor Type F (PTPRF), PTPRF (gene 5792) (UniProt P10586). The test is described as follows: NVS_ENZ_hPTPRF: NovaScreen (NVS) Enzymatic Assay for human Protein Tyrosine Phosphatase Receptor Type F (PTPRF) (AID 2283213). The method, boiled down: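 Cell-free fluorescence enzyme assay with recombinant protein and substrate; product separated by electrophoretic mobility shift. Read 1 h after dosing, single 25 uM duplicate screen, then concentration-response up to 50 uM; loss of signal vs DMSO.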
human Protein Tyrosine Phosphatase Receptor Type F (PTPRF), PTPRF (gene 5792), sequence (P10586 whole entry, looked up): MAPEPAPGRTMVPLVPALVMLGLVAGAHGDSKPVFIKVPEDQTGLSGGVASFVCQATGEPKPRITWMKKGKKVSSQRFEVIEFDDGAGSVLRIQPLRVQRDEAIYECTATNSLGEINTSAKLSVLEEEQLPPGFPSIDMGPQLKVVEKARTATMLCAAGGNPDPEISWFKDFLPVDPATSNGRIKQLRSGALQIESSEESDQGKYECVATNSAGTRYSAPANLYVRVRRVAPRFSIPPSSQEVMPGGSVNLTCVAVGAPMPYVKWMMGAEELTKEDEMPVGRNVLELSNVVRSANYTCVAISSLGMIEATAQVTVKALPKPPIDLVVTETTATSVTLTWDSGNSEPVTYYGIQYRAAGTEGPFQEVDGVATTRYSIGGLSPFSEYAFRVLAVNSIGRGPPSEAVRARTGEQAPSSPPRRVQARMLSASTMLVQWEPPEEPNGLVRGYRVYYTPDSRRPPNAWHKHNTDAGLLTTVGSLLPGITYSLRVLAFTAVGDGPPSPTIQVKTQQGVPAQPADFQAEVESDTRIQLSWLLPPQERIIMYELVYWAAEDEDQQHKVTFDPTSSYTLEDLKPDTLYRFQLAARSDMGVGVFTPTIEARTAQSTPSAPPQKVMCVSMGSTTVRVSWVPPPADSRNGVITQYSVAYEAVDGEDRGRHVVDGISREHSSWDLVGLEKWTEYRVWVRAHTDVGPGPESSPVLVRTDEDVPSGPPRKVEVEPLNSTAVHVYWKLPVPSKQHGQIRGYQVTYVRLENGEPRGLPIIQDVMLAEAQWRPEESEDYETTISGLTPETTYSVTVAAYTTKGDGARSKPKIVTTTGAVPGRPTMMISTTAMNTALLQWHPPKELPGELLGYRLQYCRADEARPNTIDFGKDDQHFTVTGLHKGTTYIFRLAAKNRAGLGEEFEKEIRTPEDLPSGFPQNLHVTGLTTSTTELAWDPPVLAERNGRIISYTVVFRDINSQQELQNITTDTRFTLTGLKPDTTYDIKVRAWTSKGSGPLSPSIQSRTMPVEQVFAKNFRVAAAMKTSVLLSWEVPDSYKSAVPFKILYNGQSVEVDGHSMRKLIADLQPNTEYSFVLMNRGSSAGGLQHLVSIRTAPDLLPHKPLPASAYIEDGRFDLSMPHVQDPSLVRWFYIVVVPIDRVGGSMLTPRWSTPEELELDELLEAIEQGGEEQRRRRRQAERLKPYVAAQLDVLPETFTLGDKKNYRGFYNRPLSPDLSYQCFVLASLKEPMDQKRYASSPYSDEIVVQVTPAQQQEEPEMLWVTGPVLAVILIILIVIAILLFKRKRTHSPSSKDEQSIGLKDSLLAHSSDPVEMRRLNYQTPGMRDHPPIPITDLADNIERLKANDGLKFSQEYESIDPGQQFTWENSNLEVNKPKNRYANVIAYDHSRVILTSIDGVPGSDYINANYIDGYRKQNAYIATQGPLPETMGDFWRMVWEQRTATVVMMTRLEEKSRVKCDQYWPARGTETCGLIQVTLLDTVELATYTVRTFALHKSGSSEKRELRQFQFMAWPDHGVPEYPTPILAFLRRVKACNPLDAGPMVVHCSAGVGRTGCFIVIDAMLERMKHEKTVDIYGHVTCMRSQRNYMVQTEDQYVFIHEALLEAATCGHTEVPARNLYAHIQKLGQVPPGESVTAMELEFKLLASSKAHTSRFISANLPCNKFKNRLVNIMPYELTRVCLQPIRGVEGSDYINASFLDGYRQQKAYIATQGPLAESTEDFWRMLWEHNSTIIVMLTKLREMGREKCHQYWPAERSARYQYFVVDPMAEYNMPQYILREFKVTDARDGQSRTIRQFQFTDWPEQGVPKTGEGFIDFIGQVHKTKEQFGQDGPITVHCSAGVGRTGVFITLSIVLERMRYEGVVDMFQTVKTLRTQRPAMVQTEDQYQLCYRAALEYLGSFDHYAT
As for `CC(=NC#N)N(C)Cc1ccc(Cl)nc1`, the molecule was classed as inactive.
Turning to `S=C1NCCN1`, the call was inactive.
On to `CCCCSP(=O)(SCCCC)SCCCC`, for which the result was inactive.

The target in the next test is human Rho Associated Coiled-coil Containing Protein Kinase 1 (ROCK1), ROCK1 (gene 6093) (UniProt Q13464). The test is described as follows: NVS_ENZ_hROCK1: NovaScreen (NVS) Enzymatic Assay for human Rho Associated Coiled-coil Containing Protein Kinase 1 (ROCK1) (AID 2283214). In a few lines: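 Cell-free recombinant human ROCK1 activity assay; fluorescent substrate and product separated by electrophoretic mobility shift, read 1 h after dosing. Screened in duplicate at 25 uM; loss of signal versus DMSO baseline scored as inhibition.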
For the molecule `CNC(=O)ON=C(SC)C(=O)N(C)C`, the result was inactive.
On to `CN(C)[C@@H]1C(=O)C(C(N)=O)=C(O)[C@@]2(O)C(=O)C3=C(O)c4c(O)cccc4[C@@](C)(O)[C@H]3[C@H](O)[C@@H]12`, for which the molecule was classed as inactive.
For `CC1(C(=O)Nc2ccc(O)c(Cl)c2Cl)CCCCC1`, the outcome was inactive.
Turning to `CCC(=O)Nc1ccc(Cl)c(Cl)c1`, the molecule was classed as inactive.

As usually defined, the AC50 is the concentration at which the activity in the assay is half-maximal.
